Pf Dd2 growth: blocks in vitro growth of P. falciparum Dd2; P. falciparum Dd2 growth, SYBR Green, 72 h; 120,000 tested, 4.3% active; Potency, µM (titrated, usually from 28.9 µM), inactives show at the highest dose activity, negative = inhibition, most hits filed as inhibitors; active = well fitted inhibition curve with a large enough effect;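 also: plate controls were DMSO vehicle for no effect and reference drug for full effect; nearly all actives have a fitted effect of over 65% in size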
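Readout: SYBR Green fluorescence, 485 nm excitation, 535 nm emission, after ~16 h lysis at 37C. Before that, Dd2-infected red cells (2.5% hematocrit) grew 72 h with compound, 29 uM top final concentration.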
* hit, by the source's call; i = inactive; [ ] = remark or other dose. Only a selection was taken, and hits are over-represented in it overall. Potency is read from the fitted curve at half-maximal effect.

SMILES | Pf Dd2 growth
COc1cccc(C(=O)NCCn2ccn3nc(-c4ccc(C)c(C)c4)cc3c2=O)c1 | -1%
CCNC(=O)N1CCN(Cc2c(C)noc2C)CC1 | -3%
COc1ccc(-c2nc3ccc(C)cn3c2Nc2ccc3c(c2)OCO3)cc1 | 17%
CS(=O)(=O)c1ncc(Cl)c(C(=O)Nc2c(C(=O)c3ccc(Cl)cc3)oc3ccccc23)n1 | 40%
O=C(Nc1ccccc1)N1CCCC(c2nn(-c3ccc(F)cc3)c(=O)[nH]2)C1 (stereo unspecified) | i
O=C(NCC1(COc2ccc(C(F)(F)F)cn2)C[C@@H](O)[C@@H](O)C1)C1CC1 (stereo partly specified) | 10%[44.1 µM]
CC12CN3CC(C)(CN(C1)C3c1ccc(OCc3ccccc3)cc1)C2=O (stereo unspecified) | 23%
COCCN1Cc2nc(-c3cccc(NC(C)=O)c3)ccc2OCC1=O | 14%[44.1 µM]
Cc1noc(C)c1C(=O)N1CCCCCCNC(=O)CC1 | -2%
CCOC(=O)COc1ccc(CC)cc1C(=O)c1ccn2nc(-c3ccc(C)cc3)cc2n1 | i
Cc1cc(Br)cc2c1N(Cc1ccccc1OC(C)C)C(=O)C2=O | 11µM*
O=C(NCc1cccnc1)c1nc(-c2cccc(C(F)(F)F)c2)c2ccccn12 | 7.9µM*
COc1cccc(-c2ccccc2NC(=O)C2CCN(CC=C(C)C)CC2)c1 | 5.6µM*
CCCc1noc(-c2cccn3c(CNC(=O)c4ccccc4C)nnc23)n1 | i
OC(c1cccc(C(F)(F)F)c1)c1nc(Nc2ccc3c(c2)OCO3)n[nH]1 (stereo unspecified) | -2%[44.1 µM]
CCc1nc(CN(C)Cc2cc3n(n2)CCN(C(=O)N(C)C)C3)no1 | -20%
O=C(c1ccccc1)N1CCC(N2CCCCCC2=O)CC1 | -18%[44.1 µM]
COc1ccc(CN2Cc3[nH]nc(-c4cnc(OC)nc4)c3CC2=O)cc1 | -3%[44.1 µM]
NC(=O)c1cccnc1N1CCOC(CC(c2ccccc2)c2ccccc2)C1 (stereo unspecified) | 7.9µM*
Cn1nc(C2CCN(C(=O)Cc3ccc(Cl)cc3)CC2)[nH]c1=O | i
CN(C)[S+](=O)([O-])c1ccc2c(c1)OCCN(Cc1cc(F)ccc1F)C2 | -15%[44.1 µM]
CCOc1ccc(CC(=O)N2CCC[C@H]2c2nc(-c3ccc(C)cc3)no2)cc1OCC | i
O=c1[nH]c(N2CCOCC2)nc2c1CCN(Cc1cccc(Cl)c1)CC2 | 18%[5.79 µM]
COc1cccc(CN2CCC(Oc3ccc(C(=O)NC4CCCC4)cc3Cl)CC2)c1 | 11µM*
CC(C)CCNC(=O)C1c2ccccc2C(=O)N(Cc2ccccc2)C12CCCC2 (stereo unspecified) | -16%
SMILES | Pf Dd2 growth
C[S+](=O)([O-])c1ccc(-c2cc(C(=O)NCc3ccc(F)cc3)nn3cccc23)cc1 | -7%
O=C(O)c1cccc2c1CCN2S(=O)(=O)c1ccccc1 | 2%
COCCNc1ccc2nnc(-c3cc(C#N)ccn3)n2n1 | 25%[44.1 µM]
CCN(C(=O)Cn1c(=O)n(-c2ccccc2)c(=O)c2ccc(C(=O)NCc3ccc4c(c3)OCO4)cc21)c1cccc(C)c1 | 7.1µM*
COC(=O)c1c(NC(=O)/C=C/c2ccc(OC)c(OC)c2)sc2c1CCC2 | 6%
Cc1ccc(C(=O)NCCn2cccc2-c2nc(-c3ccc4c(c3)OCO4)no2)cc1C | -30%
Cc1ccc(-c2nc(CN3C(=O)CN=C(c4ccccc4)c4ccccc43)c(C)o2)cc1 | -25%
CNC(=O)N1CCCN(S(=O)(=O)c2ccccc2)CCC(=O)NCC1 | 7%
COc1ccc(C(=O)c2sc(Nc3cc(Cl)ccc3C)nc2N)cc1OC | 54%
CC(C)NC(=O)C[C@@H]1c2nc(NC(=O)C3CCCCC3)sc2C[C@@H]2[C@](C)(CO)[C@H](O)CC[C@]21C | 10µM*
COc1ccc(CCN2C(=O)c3[nH]nc(-c4ccccc4O)c3C2c2ccc(O)c(OC)c2)cc1 (stereo unspecified) | 10µM*
COc1ccc(C(=O)N2CCC3(CC2)N(CC2CC2)C(=O)CS3=O)cn1 (stereo unspecified) | 27%
COc1ccc(CC(=O)O)cc1S(=O)(=O)N1C[C@H](C(C)C)[C@@H](N)C1 | 2%
COc1cccc(N2C(=O)NC(=NC3CCCCC3)C23CCN(C(C)=O)C3)c1 (stereo unspecified) | 16%
CN1C(=O)CCC2(CNC(=O)c3nn(C)c4ccccc34)CCC=C12 (stereo unspecified) | -21%
Cc1cccc(C)c1OCC(=O)NCC1(N(C)C)CCCCC1 | i
Cc1ccc(CN2C[C@@H]3C[C@H]2C(=O)N(CC2CC2)c2ccccc2O3)cc1 | 10µM*
Cc1ccccc1S(=O)(=O)N1[C@H]2CC[C@@H]1c1cnc(-c3ccc(F)cc3)nc1C2 | -25%
COC(=O)c1scc(-c2ccc(C)cc2)c1S(=O)(=O)Nc1ccc(F)cc1F | 4%
COc1ccc(OC)c(NC(=O)c2sc3nc4c(cc3c2N)CCCCCC4)c1 | 12%
Cn1ccc2c(C(=O)NCc3cccnc3)nc(-c3ccccc3)cc21 | -8%[44.1 µM]
O=C1NC(=NC2CCCC2)C2(CCN([S+](=O)([O-])c3cccc(C(F)(F)F)c3)CC2)N1c1cc(F)cc(F)c1 | -8%
CCOc1ccc(NC(=O)c2ccc(CN3C(=O)C(C)=C(c4ccc(C)cc4)S3(=O)=O)cc2)cc1 | i
CNC(=O)N1CCC(C2CCN(C(=O)c3ocnc3C)C2)CC1 (stereo unspecified) | 24%
O=C(CCNc1c(-c2ccc(F)cc2)nc2cnccn12)NC1CCCC1 | 20%
SMILES | Pf Dd2 growth
c1nc(N2CCOCC2)c2c3c(sc2n1)CN(CC1CCCCC1)CC3 | 2.8µM*
CCOC(=O)c1cnc2ccc(Br)cc2c1NCCN1CCOCC1 | i
O=C(O)CCC(=O)N1CCC2(Cc3ccccc3N(C(=O)C3CCCC3)C2)C1 (stereo unspecified) | 21%
Cc1ccc(NC(=O)c2c(C)oc3ccc(O)c(CN4CCCCCC4)c23)c(C)c1 | 1.1µM*
CCOC(=O)c1cnc2ccc(OCC)cc2c1NCCc1ccc(OC)c(OC)c1 | 4.5µM*
CS(=O)(=O)N1CCCC1c1noc(CCC(=O)NCc2ccncc2)n1 (stereo unspecified) | -9%
CCN(CC)c1ccc(C(=O)N2CCC(c3c[nH]c4ccccc34)(c3c[nH]c4ccccc34)CC2)cc1 | 4µM*
CC(C)C1(CNC(=O)c2coc(COc3ccc4c(c3)OCO4)n2)CC1 | 0%
CCC(=O)N1C[C@@H]2CCCN3CCC[C@@H]([C@H]23)[C@H]1CCCC(=O)NCC1CC1 | -23%
Cc1noc(C2CC3(CCN(C(=O)c4ccccn4)CC3)CN2C)n1 (stereo unspecified) | 6%
Cc1noc(C)c1[S+](=O)([O-])N1CCC2(CC1)CC(=O)c1ccccc1O2 | 1%
COc1cc(OC)c(Nc2c3c(nc4nc(-c5cccs5)nn24)CCCC3)cc1Cl | 11µM*
O=C(Cn1cc(SCc2ccccc2Cl)c2ccccc21)N1CCCCCC1 | -21%
C[C@@H]1CN(C(=O)c2coc(COc3cccc(F)c3)n2)C[C@H](C)O1 | -4%
